T cruzi growth-1 – inhibitors of T. cruzi proliferation. T. cruzi beta-gal in NIH3T3, GalScreen luminescence, 90 h. inhibition, % at 8.34 µM. 77,000 compounds, 5.9% hits. AID 624255;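 active = mean inhibition above about 93%, with at least 55% of replicates each passing it, limit read from the data, passing the limit was not always enough; inconclusive = only one of those two conditions holds; inactive = neither condition holds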
C diff HTS – inhibitors of Clostridium difficile growth; Clostridium difficile clinical isolate growth, OD600, 24 h; hits give low values; 86,000 compounds, 0.25% hits; AID 1259249; growth activity, negative = inhibition, % at 16 µg/mL (by protocol);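 active = mean growth activity at or below -80% and every replicate also at or below -80%; inconclusive = mean at or below -80% but some replicate above -80%; inactive = mean growth activity above -80%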
T cruzi growth-2 – blocks T. cruzi growth in NIH3T3 host cells | shares compounds with T cruzi growth-1 | T. cruzi beta-gal in NIH3T3, GalScreen luminescence, 90 h | inhibition, % at 8.35 µM | 5,600 compounds, 72% hits;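 active = mean replicate inhibition above about 95% and at least 55% of replicates individually reaching it, limit read from the data; inconclusive = only one of the two criteria is met; inactive = neither criterion is met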
T cruzi growth-3 – Trypanosoma cruzi proliferation inhibition | 5,600 compounds, 21% hits | T. cruzi beta-gal in NIH3T3, GalScreen luminescence, 90 h | inhibition, % at 2.09 µM | shares compounds with T cruzi growth-1 | AID 651740;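 active = mean inhibition above about 95%, with at least 55% of replicates also reaching it, limit read from the data; inconclusive = meets just one of the two conditions; inactive = meets neither condition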
NIH3T3 tox – NIH/3T3 (mouse) viability loss; NIH/3T3 viability, CellTiter-Glo ATP luminescence, 90 h; shares compounds with T cruzi growth-1; cytotoxicity (signal decrease), % at 8.35 µM; 5,600 compounds, 14% hits;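 active = mean signal decrease across replicates above about 35% based on untreated-well scatter, with enough replicates individually passing, limit read from the data; inconclusive = no rule stated though some were filed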
3T3 cytotox 2 – kills mouse NIH/3T3 fibroblasts; shares compounds with T cruzi growth-1; 5,600 compounds, 56% hits; inhibition, % at 24.9 µM; NIH/3T3 viability, CellTiter-Glo ATP luminescence, 90 h;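 active = mean loss of cell viability signal at or above a set limit, and enough replicates individually reaching it; inconclusive = meets only the mean limit or only the replicate share; inactive = meets neither condition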
A number is an active result; i = inactive; ? = inconclusive; nt = no result shown; + = active, no number; ! = a repeat was not active. Shown is part of a subset that was picked to be rich in hits.

SMILES	T cruzi growth-1	C diff HTS	T cruzi growth-2	T cruzi growth-3	NIH3T3 tox	3T3 cytotox 2
C[C@@H]1CN([C@H](C)CO)C(=O)c2cccc(NC(=O)C3CCOCC3)c2O[C@H]1CN(C)Cc1ccc(Oc2ccccc2)cc1	?	i	102	i	i	i
C[C@@H]1CN([C@H](C)CO)C(=O)c2cc(NS(=O)(=O)c3ccc(Cl)cc3)ccc2O[C@@H](C)CCCCO[C@H]1CN(C)Cc1ccc(C(F)(F)F)cc1	i	i	nt	nt	nt	nt
Cc1ccc(S(=O)(=O)N(C)C[C@H]2OCCCC[C@H](C)Oc3ccc(NC(=O)Nc4ccccc4)cc3C(=O)N([C@H](C)CO)C[C@@H]2C)cc1	110	i	103	i	i	i
C[C@@H]1CN([C@H](C)CO)C(=O)c2cc(NC(=O)NC3CCCCC3)ccc2O[C@@H]1CN(C)Cc1ccc(-c2ccccc2)cc1	i	i	nt	nt	nt	nt
C[C@@H]1CCCCO[C@@H](CN(C)C(=O)Nc2ccccc2)[C@H](C)CN([C@H](C)CO)C(=O)c2cc(NS(=O)(=O)c3cn(C)cn3)ccc2O1	i	i	nt	nt	nt	nt
C[C@@H]1CN([C@H](C)CO)C(=O)c2cc(NS(=O)(=O)c3cccs3)ccc2O[C@@H](C)CCCCO[C@H]1CN(C)Cc1ccc(Cl)c(Cl)c1	124.9	i	i	114.9	61.1	106.1
C[C@H]1CN([C@@H](C)CO)C(=O)Cc2cc(NS(=O)(=O)c3ccc(F)cc3)ccc2O[C@@H]1CN(C)S(=O)(=O)c1cn(C)cn1	i	i	nt	nt	nt	nt
C[C@@H]1CN([C@H](C)CO)C(=O)c2cc(NS(=O)(=O)c3ccc(F)cc3)ccc2O[C@H]1CN(C)S(=O)(=O)c1cccs1	i	i	nt	nt	nt	nt
C[C@H](CO)N1C[C@H](C)[C@H](CN(C)C(=O)NC2CCCCC2)OCc2cnnn2CCCC1=O	i	i	nt	nt	nt	nt
C[C@@H]1CN([C@@H](C)CO)C(=O)c2cccc(NS(=O)(=O)c3cn(C)cn3)c2O[C@@H]1CN(C)Cc1ccc(-c2ccccc2)cc1	i	i	nt	nt	nt	nt
Cc1noc(C)c1NC(=O)N(C)C[C@@H]1Oc2ccc(NC(=O)Cc3cn(C)c4ccccc34)cc2CC(=O)N([C@H](C)CO)C[C@H]1C	i	i	nt	nt	nt	nt
C[C@@H]1CN([C@@H](C)CO)S(=O)(=O)c2ccc(C#Cc3ccc(F)cc3)cc2O[C@H]1CN(C)S(=O)(=O)c1ccc(F)cc1	115	i	103	116	?	55
c1ccc(CN2C[C@@H]3N[C@H](C2)C3c2ccc(-c3ccccc3)cc2)cc1 (stereo not given in full)	nt	i	nt	nt	nt	nt
C[C@@H]1CN([C@H](C)CO)C(=O)Cc2cc(NC(=O)c3ccncc3)ccc2O[C@H]1CN(C)Cc1ccc(C(F)(F)F)cc1	106	i	104	i	i	63
Cc1ccccc1-c1ccc2c(c1)O[C@H](CN(C)Cc1ccc(C(=O)O)cc1)[C@@H](C)CN([C@@H](C)CO)S2(=O)=O	nt	i	nt	nt	nt	nt
COc1ccc(S(=O)(=O)N2CCCCN3[C@H](CO)[C@H](c4ccc(C#CCC(C)C)cc4)[C@H]3C2)cc1	i	i	nt	nt	nt	nt
O=C(C[C@@H]1CC[C@@H]2[C@H](COC[C@@H](O)CN2S(=O)(=O)c2ccc(F)cc2)O1)NCC1CC1	i	i	nt	nt	nt	nt
O=C(Nc1ccc(F)cc1)N1CCCCN2[C@@H](CO)[C@@H](c3ccc(-c4cccc(F)c4)cc3)[C@@H]2C1	i	-99	nt	nt	nt	nt
CO[C@@H]1CN(C)C(=O)c2ccc(NC(C)=O)cc2OC[C@H](C)N(Cc2cc(F)ccc2F)C[C@H]1C	i	i	nt	nt	nt	nt
C[C@H](CO)N1C[C@H](C)[C@@H](CN(C)C(=O)Nc2ccc(C(F)(F)F)cc2)OCCCC[C@H](C)Oc2ccc(NC(=O)Cc3ccccc3)cc2C1=O	128	i	108	110	i	?
C[C@H]1CN([C@@H](C)CO)S(=O)(=O)c2ccc(-c3cncnc3)cc2O[C@@H]1CN(C)Cc1ccccc1	106.2	i	?	100.4	i	31.0
C[C@H]1CN([C@@H](C)CO)C(=O)c2cc(C#CC(C)(C)O)cnc2O[C@H]1CN(C)C(=O)C1CCCCC1	i	i	nt	nt	nt	nt
CN(C)C(=O)[C@H]1[C@H](CO)[C@H]2Cn3c(ccc(C4=CCCCC4)c3=O)[C@H]2N1Cc1ccccn1	+	i	i	i	i	i
CC(C)NC(=O)Nc1ccc2c(c1)C(=O)N([C@@H](C)CO)C[C@@H](C)[C@@H](CN(C)Cc1ccc3c(c1)OCO3)OCCCC[C@@H](C)O2	i	i	nt	nt	nt	nt
COc1cccc(NC(=O)N(C)C[C@H]2Oc3cc(C#Cc4ccncc4)ccc3S(=O)(=O)N([C@@H](C)CO)C[C@H]2C)c1	i	i	nt	nt	nt	nt
SMILES	T cruzi growth-1	C diff HTS	T cruzi growth-2	T cruzi growth-3	NIH3T3 tox	3T3 cytotox 2
O=C(Cc1ccccn1)NCC[C@@H]1CC[C@H](NC(=O)CN2CCOCC2)[C@@H](CO)O1	nt	i	nt	nt	nt	nt
CC(C)NC(=O)N(C)C[C@H]1Oc2ccc(NC(=O)Nc3cccc4ccccc34)cc2C(=O)N([C@@H](C)CO)C[C@@H]1C	i	i	nt	nt	nt	nt
CC(=O)N1CC[C@@H]2[C@H](CO)Nc3ccc(-c4cccc(F)c4)cc3[C@@H]21	i	i	nt	nt	nt	nt
Cc1ccc(S(=O)(=O)Nc2cccc3c2O[C@@H](CN(C)S(=O)(=O)c2cccs2)[C@@H](C)CN([C@H](C)CO)C3=O)cc1	i	i	nt	nt	nt	nt
O=C(C1CCCC1)N1CCCCN2[C@@H](CO)[C@H](c3ccc(C#CC4CC4)cc3)[C@@H]2C1	121.3	i	110.4	i	40.2	81.9
COc1ccc(CN(C)C[C@@H]2OCCCC[C@H](C)Oc3ccc(NC(=O)Nc4ccc(OC)cc4)cc3C(=O)N([C@@H](C)CO)C[C@H]2C)cc1	i	nt	nt	nt	nt	nt
C[C@H]1CN([C@@H](C)CO)C(=O)c2cc(NC(=O)C3CCCCC3)ccc2O[C@H]1CN(C)Cc1ccc(C(F)(F)F)cc1	i	i	nt	nt	nt	nt
C[C@@H]1CCCCO[C@H](CN(C)Cc2ccccc2)[C@H](C)CN([C@@H](C)CO)C(=O)c2cc(NC(=O)c3ccccc3)ccc2O1	i	i	nt	nt	nt	nt
COc1ccc2c3c(n(C)c2c1)[C@H](CO)N(CC1CCOCC1)CC31CCN(CC2CCOCC2)CC1	nt	i	nt	nt	nt	nt
CO[C@H]1CN(C)C(=O)c2ccc(NC(=O)c3ccno3)cc2OC[C@H](C)N(C(=O)C2CCC2)C[C@H]1C	i	i	nt	nt	nt	nt
C[C@@H]1CCCCO[C@H](CN(C)S(=O)(=O)c2ccccc2)[C@H](C)CN([C@@H](C)CO)C(=O)c2cc(NS(=O)(=O)c3ccc(F)cc3)ccc2O1	i	i	nt	nt	nt	nt
C/C=C/c1cnc2c(c1)C(=O)N([C@@H](C)CO)C[C@H](C)[C@@H](CN(C)C(=O)Cc1cccnc1)O2	i	i	nt	nt	nt	nt
Cc1noc(C)c1S(=O)(=O)N(C)C[C@H]1OCCCC[C@H](C)Oc2ccc(NC(=O)Nc3cccc4ccccc34)cc2C(=O)N([C@@H](C)CO)C[C@@H]1C	99.9	i	108.7	?	i	53.6
N#C[C@@H]1[C@@H](c2ccc(C#Cc3ccccc3F)cc2)[C@H](CO)N1C(=O)C1CCC1	i	i	nt	nt	nt	nt
Cc1cccc(-c2ccc(C3[C@@H]4CN(C(=O)Nc5ccc(F)cc5)C[C@H]3N4)cc2)c1 (stereo not given in full)	nt	-91!	nt	nt	nt	nt

Bioassay records deposited in PubChem BioAssay by Broad Institute.
